An excerpt weighted towards active compounds, which were near 0.97% of everything screened.
AI-2 QS mod = Vibrio harveyi AI-2 quorum sensing modulation; Vibrio harveyi JMH597 AI-2 luminescence/OD600 ratio, 9 h; stronger effect = lower value; strain lacks LuxN and CqsS sensors; 0 = neutral-control median; activity change, % at 7.5 µM; AID 2094; 300,000 compounds, 0.4% hits; in the data active means activity change below about -75%, passing the limit was not always enough; inconclusive means no clear call, values can overlap the other calls;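 further: luminescence divided by OD600 gain over 9 h not by final OD600 alone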
Hsp70 act = transcriptional activators of Hsp70 | HeLa Hsp70 promoter luciferase reporter, luminescence; scaled: vehicle 0, proteasome-inhibitor control 100% | activation, % at 10 µM | 200,000 compounds, 0.04% hits;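 active means activation above the mean across all tested compounds plus 3 SD, cutoff set per campaign, cut at about 5.5% in these data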;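 further: 100% = MG132 at 30 µM as the positive control and 0% = DMSO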
S1P4 ag = activates the human S1P4 receptor; O95977; 220,000 compounds, 0.35% hits; S1P4-expressing cell line, agonist reporter assay; activation, % at 4.98 µM; in the data active means activation above about 11%;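 further: 0% = DMSO vehicle and 100% = reference agonist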
Target sequence (O95977 whole entry, looked up): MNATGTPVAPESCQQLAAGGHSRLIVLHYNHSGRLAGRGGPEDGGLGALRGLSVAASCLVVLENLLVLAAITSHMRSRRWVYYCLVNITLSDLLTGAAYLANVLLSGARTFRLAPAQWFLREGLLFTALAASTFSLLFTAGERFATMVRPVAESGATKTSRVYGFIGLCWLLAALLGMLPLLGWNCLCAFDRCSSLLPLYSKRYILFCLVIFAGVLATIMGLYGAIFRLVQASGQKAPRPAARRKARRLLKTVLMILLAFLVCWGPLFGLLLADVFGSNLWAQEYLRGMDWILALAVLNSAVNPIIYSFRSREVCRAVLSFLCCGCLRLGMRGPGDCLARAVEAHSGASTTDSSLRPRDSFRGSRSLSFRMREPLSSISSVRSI
S1P4 antagonist = antagonists of human S1P4 receptor | 220,000 compounds, 0.26% hits | inhibition, % at 4.98 µM | AID 1510 | S1P4-expressing cells, antagonist mode, reporter read-out; in the data active means inhibition above about 29%;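 further: 0% = wells stimulated with agonist and 100% = vehicle wells without agonist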
S1P3 antagonist = antagonists of human S1P3 receptor; inhibition, % at 4.98 µM; Q99500; 170,000 compounds, 0.27% hits; AID 485; CHO S1P3 NFAT-BLA reporter, FRET fluorescence, antagonist mode;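 active means inhibition above the plate cutoff, the mean inhibition of test wells on that plate plus 3 SD, cut at about 28% in these data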;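 further: cells challenged with S1P at its EC80 of 0.8 µM; blue over green emission ratio from cleaved BLA substrate after 4 h stimulation; 0% = S1P-stimulated wells and 100% = unstimulated DMSO-only wells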
Target sequence (Q99500 whole entry, looked up): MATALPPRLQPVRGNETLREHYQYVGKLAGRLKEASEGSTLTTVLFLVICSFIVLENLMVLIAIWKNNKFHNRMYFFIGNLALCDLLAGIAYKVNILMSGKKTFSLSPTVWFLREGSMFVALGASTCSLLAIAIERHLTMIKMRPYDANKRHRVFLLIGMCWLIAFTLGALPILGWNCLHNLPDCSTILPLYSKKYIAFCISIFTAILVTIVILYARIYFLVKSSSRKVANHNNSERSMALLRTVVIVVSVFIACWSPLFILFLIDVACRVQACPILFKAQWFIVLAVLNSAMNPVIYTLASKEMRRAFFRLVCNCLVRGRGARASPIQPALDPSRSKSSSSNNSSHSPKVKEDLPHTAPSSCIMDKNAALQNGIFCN
JMH597 growth = retest Vibrio harveyi JMH597 growth inhibition; growth inhibition, % at 7.5 µM; OD600 absorbance, 9 h; lacks LuxN and CqsS sensors; 750 compounds, 1% hits; shares compounds with AI-2 QS mod;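 active means every replicate shows growth inhibition above 50%; inconclusive means at least half, but not all, replicates pass that cutoff; inactive means fewer than half of replicates pass it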
BB721 lum counter = retest counter-screen: BB721 constitutive quorum sensing luminescence decrease; Vibrio harveyi BB721 luminescence, 9 h; AID 2727; shares compounds with AI-2 QS mod; inhibition, % at 7.5 µM; 750 compounds, 95% hits;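 active means inhibition above about 80% in every replicate, not just on average, limit read from the data; inconclusive means at least half of replicates past the limit, but not all; inactive means fewer than half of replicates past the limit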
BB721 growth rt = retest Vibrio harveyi BB721 growth inhibition; shares compounds with AI-2 QS mod; OD600 absorbance, 9 h; growth inhibition, % at 7.5 µM; 750 compounds, 3% hits; AID 2728;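 active means every replicate shows growth inhibition above 50%; inconclusive means at least half but not all replicates above 50% inhibition; inactive means under half of replicates above 50% inhibition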
JMH597 AI-2 mod = Vibrio harveyi AI-2 signaling luminescence modulation – JMH597 strain, confirmation; Vibrio harveyi JMH597 AI-2 quorum sensing luminescence, 9 h; luxN and CqsS knockout, AI-2 only; 750 compounds, 97% hits; inhibition, % at 7.5 µM; shares compounds with AI-2 QS mod;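 active means every replicate shows more than 75% inhibition of signal versus neutral control wells; inconclusive means half to three quarters of replicates exceed 75% inhibition; inactive means fewer than half of replicates exceed 75% inhibition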
An asterisk follows results filed as active; u = inconclusive; x = no result given.

SMILES | AI-2 QS mod | Hsp70 act | S1P4 ag | S1P4 antagonist | S1P3 antagonist | JMH597 growth | BB721 lum counter | BB721 growth rt | JMH597 AI-2 mod
CC(C)c1ccc(NC(=O)CNS(=O)(=O)c2ccc(F)cc2)cc1 | -77* | 0 | 0 | 3 | -9 | 10 | 89* | 6 | 93*
O=C(CN1C(=O)c2ccccc2C1=O)Nc1cccnc1 | -82* | 0 | 1 | -11 | -3 | 1 | 93* | -17 | 94*
O=C(/C=C/c1cccs1)NCc1ccc2c(c1)OCO2 | -90* | x | x | x | x | -14 | 95* | -10 | 95*
CCOc1cccc2c1OC1(C)CC2NC(=O)N1c1cccc(C(=O)NCc2ccccn2)c1 (stereo not drawn) | -95* | x | x | x | x | 6 | -6 | 0 | 6
O/N=C/Cc1[nH]c2ccccc2c1-c1ccccc1 | -96* | x | x | x | x | 29 | 95* | -97 | 99*
Cc1cc(C)cc(NC(=O)C(OC(=O)c2ccc(NC(=O)CC#N)cc2)c2ccccc2)c1 (stereo not drawn) | 19 | x | x | x | x | x | x | x | x
O=C1COc2cc(S(=O)(=O)CCC(=O)N3CCCCC3)c(Cl)cc2N1 | 5 | x | x | x | x | x | x | x | x
COc1ccc(NC(=O)CN2C(=O)NC(c3ccccc3)(c3ccccc3)C2=O)cc1 | -94* | x | x | x | x | 2 | 92* | 14 | 96*
Clc1cccc(CON/C=N/c2ncnc3sccc23)c1 | -92* | 0 | 0 | -13 | x | 44 | 96* | 0 | 98*
CC(=O)c1c(C(C)=O)c(C)n(Cc2ccccc2)c1C | 21 | 0 | 1 | -18 | 36 | x | x | x | x
CC(=O)Nc1cc(-c2ccc(F)cc2)[nH]n1 | 7 | 0 | -4 | 1 | 4 | x | x | x | x
CCOC(=O)CC1CCCCN1C(=O)c1cc(COc2cccc3cnccc23)on1 (stereo not drawn) | -86* | x | x | x | x | 22 | 88* | 23 | 93*
Cc1cccc(OCC(=O)Nc2ccc(S(=O)(=O)N3CCCC3)cc2)c1 | -97* | 0 | -3 | -10 | -18 | 9 | 99* | -3 | 100*
Cc1cccc(NC(=O)COC(=O)c2cc(C)oc2C)c1 | -88* | 0 | 1 | 8 | -9 | 17 | 95* | 18 | 97*
COc1ccc(/C(N)=N/OC(=O)Cc2ccc(C)cc2)cc1 | -91* | 0 | 1 | -14 | 0 | -8 | 95* | -26 | 97*
COc1ccc(N=Cc2c(O)[nH]c3ccccc23)cc1 | 2 | 1 | -1 | 4 | x | x | x | x | x
CCCc1cc(=O)oc2cc(C)cc(OCC(=O)N3CCC(C(N)=O)CC3)c12 | 13 | x | x | x | x | x | x | x | x
COC(=O)C1=C(C)N=C2SC(C#N)=C(N)N2C1c1ccc(OC)cc1 (stereo not drawn) | 6 | 0 | 2 | -10 | x | x | x | x | x
O=[N+]([O-])c1ccc(/C=N/Nc2nc(N3CCCC3)nc(N3CCCC3)n2)o1 | 35 | 0 | -1 | -2 | x | x | x | x | x
C=C(C)CSc1nc2sc3c(c2c(=O)n1-c1ccc(OC)cc1)CCN(C)C3 | 12 | x | x | x | x | x | x | x | x
COc1ccc(NC(=O)CN(c2ccc(OC)c(Cl)c2)S(=O)(=O)c2ccccc2)cc1 | u | x | x | x | x | 17 | -6 | 18 | -3
CCc1ccc(S(=O)(=O)Nc2ccc(Br)cn2)cc1 | u | x | x | x | x | 22 | -10 | 1 | 95*
Fc1ccc(OCc2cc(-c3ccccc3)no2)cc1 | -95* | x | x | x | x | 31 | 98* | 33 | 98*
COc1cc(C)ccc1OCc1cc(C(=O)N2CCCCCCC2)no1 | 20 | x | x | x | x | x | x | x | x
COc1ccc(CC(=O)O/N=C(\N)c2ccccn2)cc1 | u | x | -1 | -1 | -3 | 8 | 84* | 3 | 88*
SMILES | AI-2 QS mod | Hsp70 act | S1P4 ag | S1P4 antagonist | S1P3 antagonist | JMH597 growth | BB721 lum counter | BB721 growth rt | JMH597 AI-2 mod
CC(OC(=O)CC1Sc2ccccc2NC1=O)C(=O)NC1CCCC1 (stereo not drawn) | 10 | x | x | x | x | x | x | x | x
Cc1cc(S(=O)(=O)n2ccnc2)c(Cl)cc1Cl | 8 | 0 | 2 | 1 | 0 | x | x | x | x
COc1ccc(CNC(=O)/C=C/c2ccccc2[N+](=O)[O-])cc1 | -80* | 0 | 0 | -12 | -7 | 14 | 95* | 3 | 96*
CC(CCc1ccccc1)NC(=O)c1ccc(F)cc1 (stereo not drawn) | 3 | x | x | x | x | x | x | x | x
CC(C)Oc1ccc(NC(=O)C2CCCNC2=O)cc1 (stereo not drawn) | u | -1 | -1 | -13 | -52 | -7 | 89* | -3 | 93*
CSc1ncccc1C(=O)N1CCN(S(=O)(=O)c2ccc(F)cc2)CC1 | 17 | x | x | x | x | x | x | x | x
O=C(CCl)Nc1ccc(N=Nc2ccccc2)cc1 | -91* | 0 | 1 | -18 | 12 | 74* | 100* | 103* | 99*
COc1ccccc1CNC(=O)C(=O)NCC1OCCCN1S(=O)(=O)c1cccs1 (stereo not drawn) | 12 | x | x | x | x | x | x | x | x
Cc1cc(NC(=O)C(C)SCC(=O)Nc2nnc(CC(C)C)s2)no1 (stereo not drawn) | -1 | x | x | x | x | x | x | x | x
CN(C)S(=O)(=O)c1ccc(C(=O)Oc2ccccc2)cc1 | -80* | 0 | 1 | 10 | -5 | 11 | 91* | 39 | 93*
CCOC(=O)C[C@H]1c2cc(C(F)(F)F)ccc2S(=O)(=O)N1C(C)C | 13 | x | x | x | x | x | x | x | x
O=C(Nc1cc(-c2ccccc2)[nH]n1)c1ccccc1 | -79* | x | 1 | 17 | -1 | 14 | 88* | -19 | 93*
CSCCC1NC(=O)N(CC(=O)Nc2ccc(-c3ccccc3)cc2)C1=O (stereo not drawn) | -83* | x | 0 | -10 | -7 | -22 | 85* | -5 | 91*
CNC(=O)c1nnsc1S(=O)c1ccc(Cl)cc1 (stereo not drawn) | u | 0 | -2 | 14 | -18 | x | x | x | x
Cc1cc(NC(=O)Cn2nc3c(cc2=O)CCCC3)ccc1Br | -97* | 0 | -2 | -11 | -12 | 10 | 100* | -4 | 100*
Cc1ccc(-n2nnnc2-c2ccccc2)cc1 | 11 | 0 | 0 | -7 | -10 | x | x | x | x
O=C(Nc1cc(-c2ccccc2)[nH]n1)c1ccccc1F | -86* | x | -2 | 3 | 8 | 12 | 92* | -3 | 94*
Cc1cc(OCC(=O)NCCc2cccc(F)c2)c2c(C)cc(=O)oc2c1 | 27 | x | x | x | x | x | x | x | x
COCCOC(=O)c1[nH]c2c(c1C)C(=O)CC(c1cc(OC)c(OC)c(OC)c1)C2 (stereo not drawn) | 11 | x | x | x | x | x | x | x | x
COc1ccc(-c2cc(=O)oc3c(C)c(OC(C)C(=O)NCc4ccccn4)ccc23)cc1 (stereo not drawn) | 26 | x | x | x | x | x | x | x | x
CSc1cccc(CN2CCCC(CO)(Cc3cccc(Cl)c3)C2)c1 (stereo not drawn) | 20 | 0 | -2 | -7 | -5 | x | x | x | x
CCOC(=O)CS(=O)(=O)c1nc(-c2ccc(F)cc2)cc(C(F)(F)F)n1 | -5 | 0 | -1 | 2 | 10 | x | x | x | x
